This passage reports outcome and AC50 results from PubChem BioAssay (EPA / NIEHS).

Read-out in experiment [1]: Pyruvate Dehydrogenase Kinase 4 (PDK4), PDK4 (gene 5166)
The experiment can be described thus: LTEA_HepaRG_PDK4: Life Technologies and Expression Analysis (LTEA) Assay for Pyruvate Dehydrogenase Kinase 4 (PDK4) using HepaRG (AID 2283525). The conditions noted are these: mRNA level, 48 h; actives raise or lower the signal. An outline of the steps: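 Readout is qRT-PCR of PDK4 transcript, normalized to three housekeeping genes, with bidirectional fitting against 0.5% DMSO vehicle. Differentiated HepaRG cells were treated 48 h in serum-free induction medium, duplicate wells, eight-point half-log series topping at 100 uM.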

Read-out in experiment [2]: NAD(P)H dehydrogenase [quinone] 1 (NQO1), NQO1 (gene 1728)
Put plainly: LTEA_HepaRG_NQO1: Life Technologies and Expression Analysis (LTEA) Assay for NAD(P)H dehydrogenase [quinone] 1 (NQO1) using HepaRG (AID 2283526). As to conditions: mRNA level, 48 h; actives raise or lower the signal. Summed up:
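In this assay, gene expression is read by qRT-PCR after 48 h exposure of HepaRG cells to eight concentrations (max 100 uM, half-log) in 0.5% DMSO. Each chemical runs in duplicate, and activity is scored relative to vehicle.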

Read-out in experiment [3]: Nuclear factor erythroid 2-related factor 2 (Homo sapiens) (UniProt Q16236)
Put plainly: LTEA_HepaRG_NFE2L2: Life Technologies and Expression Analysis (LTEA) Assay for Nuclear factor erythroid 2-related factor 2 (NFE2L2) Transcription Factor using HepaRG (AID 2283527).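 As to outcome: TaqMan qRT-PCR transcript level normalised to ACTB GAPDH and POLR2A housekeeping genes.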 The conditions noted are these: mRNA level, 48 h; actives raise or lower the signal. An outline of the steps: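 NFE2L2 transcript level was read by qRT-PCR (housekeeping ACTB/GAPDH/POLR2A normalisation) after 48 h chemical treatment of HepaRG in serum-free induction medium. Duplicate 8-point half-log curves, top 100 uM, 0.5% DMSO vehicle; up- or down-regulation fitted against vehicle.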

Read-out in experiment [4]: succinate dehydrogenase complex iron sulfur subunit B (SDHB), SDHB (gene 6390)
Put plainly: LTEA_HepaRG_SDHB: Life Technologies and Expression Analysis (LTEA) Assay for succinate dehydrogenase complex iron sulfur subunit B (SDHB) using HepaRG (AID 2283528). The conditions noted are these: mRNA level, 48 h; actives raise or lower the signal. Summed up:
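HepaRG cells (~100,000/well, plated 48 h) exposed in duplicate for 48 h in serum-free induction medium to 8-point half-log series from 100 uM in 0.5% DMSO; mRNA by qRT-PCR normalised to ACTB, GAPDH, POLR2A; bidirectional fit versus DMSO.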

Read-out in experiment [5]: Signal transducer and activator of transcription 3 (Homo sapiens) (UniProt P40763)
The experiment can be described thus: LTEA_HepaRG_STAT3: Life Technologies and Expression Analysis (LTEA) Assay for Signal transducer and activator of transcription (STAT3) using HepaRG (AID 2283529). The conditions noted are these: mRNA level, 48 h; actives raise or lower the signal. An outline of the steps:
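STAT3 transcript quantified by qRT-PCR against three housekeeping genes (ACTB, GAPDH, POLR2A), fitted both directions relative to DMSO. HepaRG cultures exposed 48 h to eight half-log concentrations, top 100 uM, 0.5% DMSO, serum-free induction medium.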

Read-out in experiment [6]: solute carrier (SLCO1B1), SLCO1B1 (gene 10599)
The experiment can be described thus: LTEA_HepaRG_SLCO1B1: Life Technologies and Expression Analysis (LTEA) Assay for solute carrier (SLCO1B1) using HepaRG (AID 2283530). As to conditions: mRNA level, 48 h; actives raise or lower the signal. Summed up:
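Differentiated human HepaRG cells, plated 48 h, switched to serum-free induction medium and exposed in duplicate for 48 h to 8 half-log concentrations (top 100 uM) in 0.5% DMSO. SLCO1B1 mRNA by TaqMan qRT-PCR, normalized to ACTB/GAPDH/POLR2A.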

Read-out in experiment [7]: sulfotransferase 2A1 (SULT2A1), SULT2A1 (gene 6822)
Put plainly: LTEA_HepaRG_SULT2A1: Life Technologies and Expression Analysis (LTEA) Assay for sulfotransferase 2A1 (SULT2A1) using HepaRG (AID 2283531). The conditions noted are these: mRNA level, 48 h; actives raise or lower the signal. Summed up:
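Differentiated human HepaRG cells in serum-free induction medium were exposed for 48 h to eight half-log concentrations (top 100 uM, 0.5% DMSO). SULT2A1 mRNA was measured by qRT-PCR, normalized to ACTB, GAPDH and POLR2A, and fitted bidirectionally against DMSO.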

Read-out in experiment [8]: Transforming Growth Factor (TGFA), TGFA (gene 7039)
The experiment can be described thus: LTEA_HepaRG_TGFA: Life Technologies and Expression Analysis (LTEA) Assay for Transforming Growth Factor (TGFA) using HepaRG (AID 2283532). The conditions noted are these: mRNA level, 48 h; actives raise or lower the signal. Summed up:
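TGFA transcript quantified by qRT-PCR (Fluidigm arrays) against three housekeeping genes, after 48 hours chemical treatment of HepaRG cells. Top concentration 100 uM with half-log dilutions, 8 points, duplicates, 0.5% DMSO.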

Read-out in experiment [9]: Transforming Growth Factor (TGFB1), TGFB1 (gene 7040)
Put plainly: LTEA_HepaRG_TGFB1: Life Technologies and Expression Analysis (LTEA) Assay for Transforming Growth Factor (TGFB1) Transporter using HepaRG (AID 2283533). As to conditions: mRNA level, 48 h; actives raise or lower the signal. Summed up:
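Differentiated human HepaRG cells in serum-free induction medium were exposed in duplicate for 48 h to eight concentrations (top 100 uM, half-log steps, 0.5% DMSO). TGFB1 mRNA was quantified by qRT-PCR, normalized to ACTB, GAPDH, POLR2A, and fitted bidirectionally against DMSO.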

Read-out in experiment [10]: TIMP1, TIMP1 (gene 7076)
The experiment can be described thus: LTEA_HepaRG_TIMP1: Life Technologies and Expression Analysis (LTEA) Assay for TIMP1 using HepaRG (AID 2283534).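 As to outcome: TaqMan qRT-PCR signal normalized to ACTB GAPDH and POLR2A housekeeping genes.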 As to conditions: mRNA level, 48 h; actives raise or lower the signal. An outline of the steps:
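Differentiated human HepaRG cells in serum-free induction medium were exposed 48 h to chemicals (8 half-log concentrations, top 100 uM, 0.5% DMSO). TIMP1 mRNA was quantified by TaqMan qRT-PCR, normalized to ACTB/GAPDH/POLR2A; bidirectional fit versus DMSO.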

Read-out in experiment [11]: Tumor necrosis factor receptor 1 (TNFRSF1A), TNFRSF1A (gene 7132)
The experiment can be described thus: LTEA_HepaRG_TNFRSF1A: Life Technologies and Expression Analysis (LTEA) Assay for Tumor necrosis factor receptor 1 (TNFRSF1A) using HepaRG (AID 2283535). As to conditions: mRNA level, 48 h; actives raise or lower the signal. Summed up: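 Differentiated human HepaRG cells were exposed in duplicate for 48 h in serum-free induction medium to eight concentrations (top 100 uM, half-log steps, 0.5% DMSO). TNFRSF1A mRNA was quantified by qRT-PCR, normalized to ACTB, GAPDH and POLR2A, then fitted bidirectionally against DMSO.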

Read-out in experiment [12]: Thyroid Hormone Responsive (THRSP), THRSP (gene 7069)
Put plainly: LTEA_HepaRG_THRSP: Life Technologies and Expression Analysis (LTEA) Assay for Thyroid Hormone Responsive (THRSP) using HepaRG (AID 2283536). The conditions noted are these: mRNA level, 48 h; actives raise or lower the signal. Summed up:
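THRSP transcript quantified by Fluidigm qRT-PCR against three housekeeping genes after 48 h chemical exposure of HepaRG cells in serum-free induction medium; eight-point half-log series, top 100 uM, 0.5% DMSO vehicle, duplicate wells.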

Read-out in experiment [13]: Cellular tumor antigen p53 (Homo sapiens) (UniProt P04637)
The experiment can be described thus: LTEA_HepaRG_TP53: Life Technologies and Expression Analysis (LTEA) Assay for Tumor Protein P53 (TP53) using HepaRG (AID 2283537). As to conditions: mRNA level, 48 h; actives raise or lower the signal. Summed up:
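Differentiated HepaRG cells in serum-free induction medium exposed 48 h in duplicate to 8 half-log concentrations, top 100 uM, 0.5% DMSO. TP53 mRNA by TaqMan qRT-PCR (Fluidigm), normalized to ACTB, GAPDH, POLR2A; fitted bidirectionally versus DMSO.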

Read-out in experiment [14]: UDP glucuronosyltransferase (UGT1A1), UGT1A1 (gene 54658)
Put plainly: LTEA_HepaRG_UGT1A1: Life Technologies and Expression Analysis (LTEA) Assay for UDP glucuronosyltransferase (UGT1A1) using HepaRG (AID 2283538). The conditions noted are these: mRNA level, 48 h; actives raise or lower the signal. An outline of the steps:
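mRNA induction or loss of UGT1A1, by TaqMan qRT-PCR, in duplicate HepaRG wells after 48 h exposure to half-log dilutions topping at 100 uM; DMSO (0.5%) served as baseline.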

Read-out in experiment [15]: UDP glucuronosyltransferase (UGT1A6), UGT1A6 (gene 54578)
Put plainly: LTEA_HepaRG_UGT1A6: Life Technologies and Expression Analysis (LTEA) Assay for UDP glucuronosyltransferase (UGT1A6) using HepaRG (AID 2283539). As to conditions: mRNA level, 48 h; actives raise or lower the signal. An outline of the steps:
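Human HepaRG cells were dosed for 48 h in serum-free induction medium with 0.5% DMSO vehicle, eight-point half-log series from 100 uM, in duplicate. UGT1A6 mRNA was measured by qRT-PCR, normalized to ACTB, GAPDH, POLR2A, and fitted bidirectionally against DMSO.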

Read-out in experiment [16]: X-box binding protein 1 (XBP1), XBP1 (gene 7494)
Put plainly: LTEA_HepaRG_XBP1: Life Technologies and Expression Analysis (LTEA) Assay for X-box binding protein 1 (XBP1) using HepaRG (AID 2283540). As to conditions: mRNA level, 48 h; actives raise or lower the signal. An outline of the steps: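 Differentiated human HepaRG cells in serum-free induction medium were exposed in duplicate for 48 h to eight half-log concentrations up to 100 uM in 0.5% DMSO. XBP1 mRNA was quantified by qRT-PCR, normalised to ACTB, GAPDH and POLR2A, with bidirectional fitting against DMSO.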

Experiment [17] can be described thus: LTEA_HepaRG_LDH_cytotoxicity: Cytotoxicity Assessment in the Life Technologies and Expression Analysis (LTEA) Assay (AID 2283563; active = hit-call score of the fitted dose curve at least 0.9, where 1 is the maximum;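 as to AC50: LDH activity released into spent culture medium as a marker of cell death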). Summed up:
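Differentiated human HepaRG cells, plated 48 h beforehand, were switched to serum-free induction medium and exposed for 48 h to eight half-log concentrations (top 100 uM) in 0.5% DMSO. LDH was measured in spent medium; activity was fitted relative to DMSO vehicle.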

Experiment [18] is described as follows: ATG_XTT_Cytotoxicity: Cytotoxicity Assessment in the Attagene TRANS-FACTORIAL HepG2 Assay (AID 2283584; active = hit-call score of the fitted dose curve at least 0.9, where 1 is the maximum). Summed up: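 HepG2 human liver cells, transiently transfected with multiple GAL4-UAS reporter units, were dosed and read at 24 h by XTT as cell number. Loss of signal was fitted relative to DMSO negative control baseline.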
The nature of experiment [19]: TOX21_p53_BLA_p2_viability: Viability Assessment in the Tox21 HCT-116 p53 Agonism Beta-lactamase Assay, Phase 2 (AID 2283591; active = hit-call score of the fitted dose curve at least 0.9, where 1 is the maximum;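 also: compound exposure lasted 16 h at 37 °C; actives lower the ATP signal meaning cytotoxicity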). An outline of the steps: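 Cytotoxicity readout: CellTiter-Glo ATP luminescence, 30 min at room temperature, after the beta-lactamase read. Cells were HCT116 exposed 16 h at 37C to compounds pin-transferred at 217-fold dilution from DMSO stocks.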

Read-out in experiment [20]: solute carrier (SLC22A1), SLC22A1 (gene 6580)
Put plainly: LTEA_HepaRG_SLC22A1: Life Technologies and Expression Analysis (LTEA) Assay for solute carrier (SLC22A1) using HepaRG (AID 2283524). The conditions noted are these: mRNA level, 48 h; actives raise or lower the signal. An outline of the steps: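 Transcript level of SLC22A1 quantified by qRT-PCR (normalized to three housekeeping genes) after 48 h chemical exposure of HepaRG cells, eight concentrations up to 100 µM, half-log steps, 0.5% DMSO vehicle. Gain or loss relative to DMSO fitted bidirectionally.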

Records with an inconclusive call do not appear. The source made the active and inactive calls. The calls were made as follows, unless noted: active = hit-call score of the fitted dose curve at least 0.9, where 1 is the maximum; inactive = score below 0.9.

Sequence of Signal transducer and activator of transcription 3 (Homo sapiens) (P40763 whole entry, looked up): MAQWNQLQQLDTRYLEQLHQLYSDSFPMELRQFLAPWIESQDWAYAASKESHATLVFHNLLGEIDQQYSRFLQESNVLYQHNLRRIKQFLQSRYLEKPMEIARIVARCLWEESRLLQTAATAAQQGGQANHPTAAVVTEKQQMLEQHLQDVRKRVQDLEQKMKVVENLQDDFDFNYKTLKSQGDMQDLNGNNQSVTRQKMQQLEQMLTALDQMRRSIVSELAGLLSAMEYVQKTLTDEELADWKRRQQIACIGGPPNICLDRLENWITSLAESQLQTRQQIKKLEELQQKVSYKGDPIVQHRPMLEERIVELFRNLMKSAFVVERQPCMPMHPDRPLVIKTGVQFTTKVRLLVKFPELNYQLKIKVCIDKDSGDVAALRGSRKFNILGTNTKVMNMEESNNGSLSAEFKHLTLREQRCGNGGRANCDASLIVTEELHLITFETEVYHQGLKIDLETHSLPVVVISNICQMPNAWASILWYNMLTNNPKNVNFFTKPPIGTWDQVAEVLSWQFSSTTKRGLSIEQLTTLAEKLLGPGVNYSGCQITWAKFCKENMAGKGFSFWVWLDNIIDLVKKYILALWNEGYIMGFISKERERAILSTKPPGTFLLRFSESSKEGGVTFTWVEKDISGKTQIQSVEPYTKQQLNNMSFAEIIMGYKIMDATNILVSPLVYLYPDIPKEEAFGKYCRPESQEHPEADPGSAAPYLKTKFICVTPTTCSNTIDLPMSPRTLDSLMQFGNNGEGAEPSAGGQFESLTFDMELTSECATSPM
Sequence of Nuclear factor erythroid 2-related factor 2 (Homo sapiens) (Q16236 whole entry, looked up): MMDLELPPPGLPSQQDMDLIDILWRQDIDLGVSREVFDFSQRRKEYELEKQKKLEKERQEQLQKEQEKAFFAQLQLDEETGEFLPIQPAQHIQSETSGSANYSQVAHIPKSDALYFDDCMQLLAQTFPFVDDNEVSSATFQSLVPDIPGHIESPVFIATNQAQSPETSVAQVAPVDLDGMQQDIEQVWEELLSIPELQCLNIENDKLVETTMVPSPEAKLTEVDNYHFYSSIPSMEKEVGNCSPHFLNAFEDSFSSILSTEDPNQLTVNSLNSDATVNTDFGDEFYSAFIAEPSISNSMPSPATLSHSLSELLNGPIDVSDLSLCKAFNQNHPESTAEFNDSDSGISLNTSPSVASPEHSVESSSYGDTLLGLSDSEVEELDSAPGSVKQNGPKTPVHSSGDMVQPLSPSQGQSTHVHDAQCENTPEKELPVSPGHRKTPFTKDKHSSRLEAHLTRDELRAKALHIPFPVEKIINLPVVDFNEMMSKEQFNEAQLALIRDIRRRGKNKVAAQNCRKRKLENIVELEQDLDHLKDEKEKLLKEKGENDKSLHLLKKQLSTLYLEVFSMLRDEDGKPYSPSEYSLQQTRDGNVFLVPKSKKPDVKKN
Sequence of Cellular tumor antigen p53 (Homo sapiens) (P04637 whole entry, looked up): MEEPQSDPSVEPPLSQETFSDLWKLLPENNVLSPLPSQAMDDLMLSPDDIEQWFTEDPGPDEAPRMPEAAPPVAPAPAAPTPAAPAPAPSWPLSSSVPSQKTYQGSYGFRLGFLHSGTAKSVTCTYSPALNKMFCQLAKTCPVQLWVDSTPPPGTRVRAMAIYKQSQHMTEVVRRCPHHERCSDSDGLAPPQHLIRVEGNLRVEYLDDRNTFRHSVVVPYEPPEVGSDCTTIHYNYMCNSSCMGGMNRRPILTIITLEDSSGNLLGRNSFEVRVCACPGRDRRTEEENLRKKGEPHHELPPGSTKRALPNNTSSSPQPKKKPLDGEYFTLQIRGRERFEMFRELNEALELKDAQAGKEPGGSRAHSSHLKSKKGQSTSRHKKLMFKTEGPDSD

Take `CCN(CC)N=O`: the call in experiment [1], in experiment [2], in experiment [3], in experiment [4], in experiment [5] and in experiment [6] was inactive. In addition, the molecule was called inactive in experiment [7], in experiment [8], in experiment [9], in experiment [10], in experiment [11] and in experiment [12]. The call in [13], in [14], in experiment [15], in experiment [16], in experiment [17] and in experiment [18] was inactive. Also, the result in [19] was inactive.

The term AC50 denotes the concentration at which the activity in the assay is half-maximal. Take `COc1cc(C=O)cc2c1[C@H](COC(N)=O)[C@]1(OC(C)=O)ON2C[C@H]2[C@@H]1N2C(C)=O`: the AC50 in experiment [20] is 0.58 µM (active); in experiment [1], 95.3 µM (active); in experiment [3] it was 93.1 µM (active); in [6], 0.733 µM (active); in experiment [8] it was 1.46 µM (active); in experiment [10], 2.63 µM (active). The AC50 is 24.6 µM (active) in [14] and 1.54 µM (active) in experiment [17]. The call in [2], in [5], in experiment [7], in experiment [11], in [12] and in experiment [13] was inactive. The call in experiment [15], in experiment [16] and in experiment [19] was inactive.

Turning to `CCC12COCN1COC2`, the outcome in experiment [1], in experiment [2], in experiment [3], in [4], in experiment [5] and in experiment [6] was inactive. Further, the outcome in [7], in experiment [8], in experiment [9], in experiment [10], in [11] and in experiment [12] was inactive. The molecule was called inactive in experiment [13], in experiment [14], in [15], in experiment [16], in experiment [17] and in [19].

With `OCCOCCO`, the result in experiment [1], in experiment [2], in experiment [3], in experiment [4], in experiment [5] and in [6] was inactive. The molecule was called inactive in [7], in [8], in [9], in experiment [10], in experiment [11] and in [12]. For the same molecule, the call in [14], in experiment [15], in experiment [16] and in [17] was inactive.
